From PubChem BioAssay AID708 (SRMLSC, 2007) come the findings set out here.

Among all 65,000 compounds or so, fewer than 10 were called active.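 The calls were made as follows: active = at 10 µM dose, initial 340 nm absorbance at least 2 fold that of control wells; inactive = change under 2 fold.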 Not all results are given here.

This test in a line: A340 optical interference by library compounds – biochemical, MLSMR library, data from PS, PMK, MK assays, artefact control, profiling panel (AID 708).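 Also: initial absorbance extrapolated from kinetic A340 decline of NADH oxidation.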 The following applies: compound absorbance at 340 nm, fold over control; at 10 µM; active compounds read high.
Consider `CCCc1cc(=O)[nH]c(SCC(=O)OCc2ccccc2)n1`, for which the fold change is 1.02 (inactive). As for `CCOC(=O)C1=C(C)N=c2s/c(=C\C(=O)OC)c(=O)n2C1c1ccc(OC)cc1` (stereo not given), the figure is 1.09 (inactive); as for `CCOC(=O)C1CCCN(Cc2nc(N)nc(Nc3ccc(C)cc3)n2)C1` (stereo not given), 1 (inactive); as for `CN(C)CCNC(=O)C(C(=O)c1ccccc1)n1ccccc1=O` (stereo not given), 1.03 (inactive). For `COCCNC(=S)c1ccc(OC)cc1` the value was 1.01 (inactive).

With `CCOC(=O)CSc1nnc(-c2cccc(Br)c2)o1`, the fold change is 1.02 (inactive). With `N#Cc1nc(N)nc(N(c2ccccc2)c2ccccc2)n1`, the fold change is 1 (inactive). As for `Cc1ccccc1N1C(=O)C2ON(c3ccccc3)C(c3ccncc3)C2C1=O` (stereo not given), the figure is 0.99 (inactive); as for `O=C(CCN1C(=O)c2ccccc2C1=O)NCCN1CCOCC1`, 0.99 (inactive). For `COc1ccccc1-c1cc(C(=O)NCCCn2ccnc2)no1` the value was 0.99 (inactive). For `NC(=O)Cn1c(=O)oc2ccccc21` the value was 0.97 (inactive).

On to `O=C(Cn1c(=O)sc2ccccc21)Nc1nc2c(s1)CCCC2`, for which the fold change is 1.03 (inactive).

In the case of `O=C(Cn1nc(C(F)(F)F)c2c1CCC2)NCc1ccc(F)cc1`, the fold change is 1.04 (inactive). For `Cc1ccc(Oc2ccc(N)cc2)cc1`, the fold change is 1.02 (inactive). For `CCOC(=O)N1CCN(C(=O)CSc2nnc(-c3c[nH]c4ccccc34)n2CCOC)CC1` the value was 1.06 (inactive); for `Cc1ccc(N2CCN(S(=O)(=O)N(C)C)CC2)cc1Cl`, 1.01 (inactive); for `O=S(N1CCCCCC1)C12CC3CC(CC(C3)C1)C2` (stereo not given), 0.99 (inactive). As for `CC(C)OC(=O)CN1C(=O)c2ccccc2C1=O`, the figure is 1.01 (inactive); as for `CCS(=O)(=O)N1CCC(C(=O)N2CCN(c3ccccc3)CC2)CC1`, 1.02 (inactive). For `CC1(C)CC(=O)c2sc(N)nc2C1` the value was 1.11 (inactive); for `O=C(NCc1ccco1)c1cnn2c(C(F)(F)F)cc(-c3ccco3)nc12`, 1.04 (inactive); for `CC1CCCN(c2ccc(C(=O)NCCc3ccccc3)cn2)C1` (stereo not given), 1.04 (inactive). `O=C(c1ccc2c(c1)C(=O)N(c1ccc(Cl)cc1)C2=O)N1CCN(c2ccccn2)CC1`: the fold change is 1 (inactive).

For `Cc1ccc2c(c1)c1ncn(CCC3=CCCCC3)c(=O)c1n2C`, the fold change was 1 (inactive). For `CCNc1nc(SCCOc2ccccc2)nc(N(C)C)n1` the value was 1.04 (inactive). For `CCC(C(=O)NC1CCCC1)N(C(=O)c1snc(C(N)=O)c1N)c1ccc2c(c1)OCCO2` (stereo not given) the value was 1.1 (inactive). With `COc1ccc(C(=O)N(CCN2CCOCC2)CC(=O)NC2CCCC2)cc1OC`, the fold change is 0.98 (inactive). As for `OCCCN1c2ccccc2Nc2nnc(-c3ccccc3)cc21`, the figure is 1.04 (inactive). For the compound `COc1ccccc1-c1cc(C(=O)N2CCCCC2)no1`, the fold change is 1.02 (inactive). Regarding `Cc1ccc2nc(-c3ccc(SCC(=O)Nc4cc(C)on4)nc3)[nH]c2c1`, the fold change is 1.14 (inactive).

Consider `CCNS(=O)(=O)c1ccc(NC(=O)Nc2cccc(OC)c2)cc1`, for which the fold change is 1.06 (inactive). Consider `O=C(NC1CCCC1)c1ccc(Br)s1`, for which the fold change is 1.03 (inactive).

As for `CCOC(=O)CSc1nnc(CNC(=O)Cc2ccccc2)n1-c1ccccc1OC`, the fold change is 0.99 (inactive). As for `CCOc1ccc(C(CC(=O)O)NC(=O)COc2ccccc2)cc1` (stereo not given), the figure is 1.03 (inactive).

Turning to `CCCC1C(c2ccccc2)C(C#N)(C#N)C2(C#N)CC1(N)NC2=O` (stereo not given), the fold change is 1.02 (inactive). As for `C#CCNc1nc(C(C)C)nc2c1nnn2Cc1ccccc1F`, the figure is 1.04 (inactive); as for `CN(C)/C=C1\C=C(c2ccccc2)OC1=O`, 1.21 (inactive). `O=C(c1cnn2ccccc12)N1CCc2ccccc21`: the fold change was 1.12 (inactive). Take `CCOc1ccc(Cn2nnc(C(=O)Nc3ccc(OC)cc3OC)c2N)cc1`: the fold change was 0.98 (inactive). As for `COc1ccc(NC(=O)c2cccc(NC(=O)c3ccco3)c2)c(OC)c1`, the figure is 1.07 (inactive); as for `O=C(NCCc1ccccn1)c1ccc(COc2ccccc2)o1`, 0.98 (inactive). Turning to `CCOC(=O)C1CCN(C(=O)Nc2ccc(Cl)cc2)CC1`, the fold change is 1.01 (inactive).

On to `COc1cccc(N(CC(=O)NC2CCCC2)C(=O)Cn2nnc(-c3ccc(C)cc3)n2)c1`, for which the fold change was 1.01 (inactive). As to `Cc1nc(SCC(=O)Nc2cc(C)on2)c2c3c(sc2n1)CCCC3`, the fold change is 1.02 (inactive).

For `CC1CCN(Cc2nc3c(c(=O)n(C)c(=O)n3C)n2CCc2ccccc2)CC1`, the fold change is 0.98 (inactive). For `NC(=O)COc1ccc2c3c(c(=O)oc2c1)CCCCC3`, the fold change is 1.15 (inactive). As for `CCc1cc(=O)oc2cc(OCC(=O)N3CCCc4ccccc43)ccc12`, the fold change is 1.08 (inactive). For the compound `CCOC(=O)N1CCC(NC(=O)CCc2cn(C)c3ccccc23)CC1`, the fold change is 0.98 (inactive). With `Cc1ccnc(N2C(=O)c3ccccc3C2Nc2ccc3c(c2)OCCO3)c1` (stereo not given), the fold change was 1.06 (inactive). For `CCOc1ccc(-c2cn(S(=O)(=O)c3cccc4nsnc34)nc2N)cc1` the value was 0.98 (inactive); for `c1ccc(-n2ncc3c2ncn2c(CSc4nc5ccccc5s4)nnc32)cc1`, 1.06 (inactive).

Consider `c1ccc2c(CNn3cnnc3)cccc2c1`, for which the fold change is 1.05 (inactive).

As for `Cc1ccc(C(=O)NCC2CCCO2)o1` (stereo not given), the fold change is 1.04 (inactive).

Take `CCn1c(CSc2nncn2-c2ccc(OC)cc2)nc2cc(S(=O)(=O)N(C)C)ccc21`: the fold change is 0.96 (inactive). In the case of `CC(C)(O)C#Cc1ccc(C(=O)N2CCC(C(N)=O)(N3CCCCC3)CC2)cc1`, the fold change was 1.04 (inactive).

As for `CCN(CC)S(=O)(=O)c1ccc2nc(COC(=O)c3n[nH]c4ccccc34)[nH]c2c1`, the fold change is 1.03 (inactive). Take `COc1cccc(-c2nnc(NC(=O)c3ccc(S(=O)(=O)N(CC(C)C)CC(C)C)cc3)o2)c1`: the fold change was 1.06 (inactive). As for `CC12COC3(C(=O)Nc4ccc(Cl)cn4)CC1CCC32C` (stereo not given), the fold change is 1.04 (inactive). For `Cc1nc(N2CCCC2C(=O)O)c2oc3ccccc3c2n1` (stereo not given) the value was 1.02 (inactive); for `CCCCN(CC)CCCNC(=O)CS(=O)(=O)Cc1nc(-c2cccc(OC)c2)oc1C`, 1 (inactive). Consider `CC(=O)Nc1cccc(Oc2cc(C#N)c(C#N)cc2N2CCOCC2)c1`, for which the fold change was 1.1 (inactive). As for `Cn1c2ccccc2c2c(C(=O)N3CCN(c4ccc(F)cc4)CC3)cn(C3CCCC3)c(=O)c21`, the figure is 1.05 (inactive); as for `COc1ccc(CCNS(=O)(=O)c2ccc(C(=O)NCc3ccco3)cc2)cc1OC`, 0.99 (inactive).

As to `Cc1ccc(S(=O)(=O)NC(C)C(=O)Nc2ccccc2C(=O)N2CCCC2)cc1` (stereo not given), the fold change was 0.96 (inactive).

With `COc1ccc(-n2nnnc2SCC(=O)c2ccc(OC)c(OC)c2)cc1`, the fold change was 1.03 (inactive). Take `Cn1cnc2c1c(=O)n(Cc1c(Cl)cccc1Cl)c(=O)n2C`: the fold change was 1.04 (inactive). For `Cc1cc(C(=O)NCCCc2ccccc2)no1` the value was 1 (inactive); for `COc1ccc(C(=O)Cn2nnc(-c3ccc(N4CCOCC4)cc3)n2)cc1OC`, 1 (inactive). `CCOc1cccc(-c2nn3c(-c4ccccn4)nnc3s2)c1`: the fold change was 1.01 (inactive).

Consider `O=C(CN1CCN(C(=O)c2ccco2)CC1)Nc1ccc(Cl)c(C(F)(F)F)c1`, for which the fold change is 1 (inactive).
